# Records with an inconclusive call do not appear. Unmarked numbers belong to inactive results. Active and inactive are the calls of the source. The call rests on the fitted dose curve; in most records, active means well fitted inhibition curve with a large enough effect; inconclusive means small, poorly fitted or top-dose-only effect; inactive means flat fitted curve, though single readings scatter.
# Biological target: Dual specificity protein kinase CLK4 (Homo sapiens) (UniProt Q9HAZ1)
# Assay: qHTS Assay for Inhibitors of CDC-like Kinase 4 (ADP-Glo Assay) (AID 1771); further: nearly all actives have a fitted effect of over 70% in size
# Settings: recombinant CLK4, ADP-Glo luminescence; series mostly up to 80 µM; activity change, negative = inhibition: at the top concentration
# In short: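 Kinase reaction: Clk4 at 25 nM, RS repeat peptide substrate at 100 uM, ATP at 1 uM, 1 hr, room temperature. Product ADP detected as luciferase signal via ADP-Glo.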
# On the % scale 0 is the no-effect control and ±100 the full control effect; potency means the concentration at half of the fitted maximal effect.
# Chain of Dual specificity protein kinase CLK4 (Homo sapiens) (Q9HAZ1 whole entry, looked up): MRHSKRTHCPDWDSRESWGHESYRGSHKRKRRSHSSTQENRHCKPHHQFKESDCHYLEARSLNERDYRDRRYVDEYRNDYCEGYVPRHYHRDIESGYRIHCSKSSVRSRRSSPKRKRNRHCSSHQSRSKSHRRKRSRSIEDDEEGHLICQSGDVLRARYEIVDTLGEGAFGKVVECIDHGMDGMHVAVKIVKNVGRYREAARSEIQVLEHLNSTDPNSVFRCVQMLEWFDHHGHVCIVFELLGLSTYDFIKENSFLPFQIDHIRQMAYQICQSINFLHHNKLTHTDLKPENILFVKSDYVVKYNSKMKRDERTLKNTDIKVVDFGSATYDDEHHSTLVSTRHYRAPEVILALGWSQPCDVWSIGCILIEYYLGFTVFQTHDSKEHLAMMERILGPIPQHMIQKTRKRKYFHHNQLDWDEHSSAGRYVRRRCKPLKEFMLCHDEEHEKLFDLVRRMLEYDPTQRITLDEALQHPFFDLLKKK
Structure (SMILES),Potency,"activity change, negative = inhibition [%]"
COCCNc1ncnc2ccc(-c3ccccc3OC)cc12,10 µM (active),
O=c1c(-c2cccc(F)c2)nc2cncnc2n1Cc1ccc(F)cc1,,8.22
CS(=O)(=O)Nc1cccc(-c2nc(Nc3ccncc3)c3ccccc3n2)c1,10 µM (active),
O=c1c(CCc2ccccc2)nc2cnc(N3CCNCC3)nc2n1Cc1cccs1,,1.15
COc1ccccc1-c1nc(Nc2ccncc2)c2ccccc2n1,12.6 µM (active),
COc1ccc(Oc2ncc3nc(-c4ccc(F)cc4)c(=O)n(C[C@H]4CCCO4)c3n2)cc1,,1.69
COCCn1c(=O)c(CCc2ccccc2)nc2cnc(Oc3ccccc3)nc21,,-0.56
CN(C)c1ncc2nc(-c3ccccc3)c(=O)n(C)c2n1,,-23
COc1ncc2nc(-c3ccccc3)c(=O)n(CCc3ccccc3)c2n1,,0.252
CN(C)c1ccc(-c2cncnc2NCCN2CCOCC2)cc1,,-6.49
COc1ccc(-c2nc3cnc(N4CCN(C)CC4)nc3n(CCc3ccccc3)c2=O)cc1,,3.75
COc1ccccc1CNc1cc(-c2cccnc2)ncn1,31.6 µM (active),
CCNc1ncc2nc(CCc3ccccc3)c(=O)n(Cc3cccc(OC)c3)c2n1,,-0.572
CN(Cc1ccco1)c1ncnc2ccc(-c3cccc(NS(C)(=O)=O)c3)cc12,7.94 µM (active),
CN(C)c1nc(-c2cccc(C#N)c2)nc2ccccc12,15.8 µM (active),
CN1CCN(c2ncnc3ccc(-c4cccc(C#N)c4)cc23)CC1,15.8 µM (active),
COc1cccc(Nc2ncc3ncc(=O)n(Cc4ccc(F)cc4)c3n2)c1,2.51 µM (active),
COc1ccccc1CNc1ccnc(-c2cccc(NS(C)(=O)=O)c2)n1,25.1 µM (active),
COc1cccc(-c2ccc3ncnc(N4CCNCC4)c3c2)c1,2 µM (active),
N#CCCn1c(=O)c(-c2ccc(Cl)cc2)nc2cnc(N3CCOCC3)nc21,,-0.868

Structure (SMILES),Potency,"activity change, negative = inhibition [%]"
CCNc1ncc2nc(-c3ccc(OC)cc3)c(=O)n(C)c2n1,,-19.2
O=c1c(CCc2ccccc2)nc2cnc(Nc3ccccc3)nc2n1C[C@H]1CCCO1,,-9.94
CN(C)c1ccc(-c2cc(N(C)Cc3ccco3)ncn2)cc1,31.6 µM (active),
COc1ccccc1CNc1ccnc(-c2cccnc2)n1,28.2 µM (active),
CN(C)c1ncnc2ccc(-c3cccc(NS(C)(=O)=O)c3)cc12,12.6 µM (active),
CN1CCN(c2ncnc3ccc(-c4ccccc4C(F)(F)F)cc23)CC1,,-25.1
COc1ccc2[nH]cc(CCNc3ncncc3-c3ccccc3OC)c2c1,25.1 µM (active),
COCCn1c(=O)c(-c2ccccc2)nc2cnc(Oc3cccc(Cl)c3)nc21,,-6.9
Cc1cnc(CNc2ncnc3ccc(-c4ccc(N(C)C)cc4)cc23)cn1,11.2 µM (active),
COc1ccc(Oc2ncc3nc(-c4cc(F)cc(F)c4)c(=O)n(C4CC4)c3n2)cc1,,-7.45
COc1ccccc1-c1ccc2ncnc(N3CCNCC3)c2c1,14.1 µM (active),
O=c1c(CCc2ccccc2)nc2cnc(Oc3ccccc3)nc2n1C1CC1,,-2.36
Cn1c(=O)c(-c2ccc(Cl)cc2)nc2cncnc21,,-12.9
COc1ccccc1-c1nccc(NCc2cccs2)n1,,-1.2
CCNc1ncc2nc(CCc3ccccc3)c(=O)n(CCC#N)c2n1,,-4.58
COc1ccc2[nH]cc(CCNc3cc(-c4cccc(C#N)c4)ncn3)c2c1,31.6 µM (active),
CN(C)c1ncc2nc(CCc3ccccc3)c(=O)n(CCC#N)c2n1,,-0.356
COc1ccccc1-c1ccc2ncnc(N3CCOCC3)c2c1,12.6 µM (active),
COc1ccccc1CNc1cc(-c2ccccc2CN(C)C)ncn1,,1.1
Cc1cnc(CNc2ncnc3ccc(-c4ccccc4C)cc23)cn1,25.1 µM (active),

# Biological target: Dual specificity protein kinase CLK4 (Homo sapiens) (UniProt Q9HAZ1)
# Assay: qHTS Assay for Inhibitors of CDC-like Kinase 4 (ADP-FP Assay) (AID 1795); further: nearly all actives have a fitted effect of over 60% in size;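 on activity change, negative = inhibition: recombinant human CLK4 phosphorylating RS repeat peptide at 1 µM ATP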
# Settings: Transcreener ADP fluorescence polarization; series mostly up to 50 µM; activity change, negative = inhibition: at the top concentration
# In short: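 Recombinant Clk4 (6.25 nM) phosphorylated 100 uM RS repeat peptide with 1 uM ATP in 25 mM Tris pH 7.5, 10 mM MgCl2, 0.5 mM EGTA, 2.5 mM DTT, 0.01% Triton X-100 for 1 h. ADP was detected by Transcreener ADP2 competitive fluorescence polarization after 30 min at room temperature.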
Structure (SMILES),"activity change, negative = inhibition [%]",Potency
O=c1c(-c2cccc(F)c2)nc2cncnc2n1Cc1ccc(F)cc1,7.97,
O=c1c(CCc2ccccc2)nc2cnc(N3CCNCC3)nc2n1Cc1cccs1,4.15,
COc1ccccc1-c1nc(Nc2ccncc2)c2ccccc2n1,,14.1 µM (active)
COc1ccc(Oc2ncc3nc(-c4ccc(F)cc4)c(=O)n(C[C@H]4CCCO4)c3n2)cc1,5.13,
CN(C)c1ncc2nc(-c3ccccc3)c(=O)n(C)c2n1,3.99,
COc1ncc2nc(-c3ccccc3)c(=O)n(CCc3ccccc3)c2n1,8.21,
CN(C)c1ccc(-c2cncnc2NCCN2CCOCC2)cc1,3.22,
COc1ccc(-c2nc3cnc(N4CCN(C)CC4)nc3n(CCc3ccccc3)c2=O)cc1,11.3,
CN(Cc1ccco1)c1ncnc2ccc(-c3cccc(NS(C)(=O)=O)c3)cc12,,7.94 µM (active)
COc1cccc(-c2ccc3ncnc(N4CCNCC4)c3c2)c1,,1 µM (active)
O=c1c(CCc2ccccc2)nc2cnc(Nc3ccccc3)nc2n1C[C@H]1CCCO1,-0.613,
CN(C)c1ccc(-c2cc(N(C)Cc3ccco3)ncn2)cc1,-18.5,
CN1CCN(c2ncnc3ccc(-c4ccccc4C(F)(F)F)cc23)CC1,-9.19,
COCCn1c(=O)c(-c2ccccc2)nc2cnc(Oc3cccc(Cl)c3)nc21,5.74,
COc1ccccc1-c1ccc2ncnc(N3CCNCC3)c2c1,,7.94 µM (active)
COc1ccccc1-c1nccc(NCc2cccs2)n1,7.5,
CCNc1ncc2nc(CCc3ccccc3)c(=O)n(CCC#N)c2n1,7.5,
COc1ccccc1-c1ccc2ncnc(N3CCOCC3)c2c1,,11.2 µM (active)
COc1ccccc1CNc1cc(-c2ccccc2CN(C)C)ncn1,4.55,
